# Compounds without any hit were thinned out: in the full panel of roughly 83,000, 20% have a hit.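 A percent growth of 40 corresponds to 60% growth inhibition; 0 means no net growth; -100 means all cells died. Active threshold: below 10.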 Values without a mark were called inactive. Calls of active or inactive are those of the source.
# What was measured:
# Assay in all cases: NCI-60 one-dose screen, 48 h (100 = growth as untreated, 0 = no growth, -100 = all killed)
# Settings in all cases: 10 µM unless noted
# [1] = tested on: DU-145 prostate
# [2] = tested on: K-562 leukemia
# [3] = tested on: MALME-3M melanoma
# [4] = tested on: MDA-MB-231 breast
# [5] = tested on: RXF 393 renal
# [6] = tested on: SF-268 CNS
# [7] = tested on: SF-295 CNS
# [8] = tested on: SF-539 CNS
# [9] = tested on: UACC-257 melanoma
# [10] = tested on: M14 melanoma
SMILES,growth [1],growth [2],growth [3],growth [4],growth [5],growth [6],growth [7],growth [8],growth [9],growth [10]
Cn1/c(=N/NC(N)=S)ccc2ccccc21,103%,46.4%,90.8%,87.7%,102%,91.8%,89.5%,97.8%,70%,86.4%
CCCCCN1C=C/C(=C\C(=O)N(C)c2cccc3ccccc23)c2ccccc21,104%,77.4%,94%,106%,107%,95.3%,97.7%,105%,106%,102%
CC(=O)O[C@]1(C(C)=O)CC[C@H]2[C@@H]3C=C(Cl)C4=CC(=O)CC[C@]4(C)[C@H]3CC[C@@]21C,122%,96.7%,125%,88.1%,109%,111%,113%,102%,97.2%,103%
Nc1cc(N)c2cccnc2c1O,72.7%,37.5%,85%,78.6%,74.9%,83.4%,63.2%,66.1%,76.1%,76.5%
COc1cc2oc(-c3cccc(C(=O)Nc4ccc(Cl)cc4)c3)cc(=O)c2c(OC)c1OC,42.4%,16%,14.2%,-3.1% (active),-29% (active),48.3%,-41.6% (active),35.2%,-7.18% (active),-18% (active)
C#CCNC(=O)[C@H](Cc1ccccc1)NC(=O)[C@]12CC[C@@H](C(=C)C)[C@@H]1[C@H]1CC[C@@H]3[C@@]4(C)Cc5c([nH]c6ccccc56)C(C)(C)[C@@H]4CC[C@@]3(C)[C@]1(C)CC2,101%,83.9%,113%,97.7%,93.9%,92.6%,96.6%,102%,96.7%,96.4%
CC(O)/C=C/C=C/C(O)CC/C=C/C(=O)NCC(C)(C)O (stereo not given),106%,72.8%,112%,111%,121%,108%,107%,109%,91.5%,101%
CC(C)(C)OC(=O)N1CCN(c2ccc(N)cc2)C(=O)C1,115%,99.9%,106%,98.8%,110%,103%,98.2%,107%,107%,101%
CO[C@@H]1[C@H](N(C)C(=O)c2ccccc2)C[C@@H]2O[C@]1(C)n1c3ccccc3c3c4c(c5c6ccccc6n2c5c31)C(=O)NC4=O,50.1%,52.4%,38.5%,41.7%,-37.8% (active),48.2%,42.5%,13.6%,61.5%,37.1%
NNC(=O)/C(=C\c1ccc([N+](=O)[O-])cc1)CC(=O)c1ccc(Cl)c(Cl)c1,88.7%,88.8%,94.3%,89%,97.8%,65.1%,93.6%,98.1%,91.1%,85.6%
COC(=O)C(c1ccccc1)C(CC(=O)c1ccccc1)c1ccccc1 (stereo not given),95.8%,73.1%,69.7%,98.1%,80.9%,83.8%,79.9%,98.6%,101%,103%
CC1(C)NCCC[C@]2(C)[C@H]3CC=C4[C@@H]5C[C@@](C)(CO)CC[C@]5(C)CC[C@@]4(C)[C@]3(C)CC[C@@H]12,75.6%,9.28% (active),57%,58%,57.8%,67.1%,64.1%,64.6%,55.1%,33.6%
C=C(C)[C@@H]1CC[C@]2(C(=O)N3CCN(C)CC3)CC[C@]3(C)[C@H](CC[C@@H]4[C@@]5(C)CCC(=O)C(C)(C)[C@@H]5CC[C@]43C)[C@@H]12,82.8%,60.5%,89%,79.4%,80.5%,77.2%,103%,73.9%,101%,94.7%
COc1cc2nc(-c3ccc(C(F)(F)F)cc3)cc(OCCCN3CCC(O)CC3)c2cc1OC,28.3%,6.21% (active),43.9%,11.2%,42.1%,49.9%,-43.5% (active),45.5%,-8.17% (active),-55.9% (active)
COc1ccccc1C(C[N+](=O)[O-])c1c(-c2ccccc2)[nH]c2cc(C)ccc12 (stereo not given),101%,8.66% (active),61.2%,55.4%,74.7%,78.6%,54.1%,84.2%,83%,45.6%
CC(c1ccccc1)n1ccnc1CO (stereo not given),113%,105%,85.5%,104%,101%,107%,96.1%,106%,106%,109%
CCCCCCOc1ccc(C(=N)N(CCCC)CCCC)c2ccccc12,-92.4% (active),-42.3% (active),-82.7% (active),-89.7% (active),-94.5% (active),-84.4% (active),-89.1% (active),-92.8% (active),-85.5% (active),-96.1% (active)
O=S(=O)(NCCCNc1nccc(-c2c(-c3cccc(O)c3)nc3occn23)n1)c1ccc(Br)cc1,97%,67.3%,11.5%,64.3%,82.6%,97.1%,111%,110%,18.4%,29%
Cc1n[nH]c(C)c1-c1c(C)n[nH]c1C,9.47% (active),5.03% (active),-38.3% (active),-14.5% (active),-47.8% (active),19.1%,18.8%,-54.6% (active),39.6%,-4.4% (active)
COC(=O)N[C@H]1CCc2cc(OC)c(OC)c(OC)c2-c2ccc(SC)c(=O)cc21,1.4% (active),9.06% (active),37.3%,-22.3% (active),22.5%,15.9%,7.65% (active),-27.6% (active),59.4%,3.18% (active)
COc1cc2c(cc1[N+](=O)[O-])-c1ccc([N+](=O)[O-])cc1/C2=N/NC(N)=S,79%,59.9%,93.7%,74.4%,68.2%,73.9%,43.6%,73%,75.5%,82.8%
COc1cc2nc(-c3ccc(C(F)(F)F)cc3)cc(OCCN3CCC(O)CC3)c2cc1OC,58.8%,61.3%,83.6%,49.1%,61.2%,70%,80.4%,76.8%,92.3%,25.2%
CCCCCCCCOc1ccc(/C=N/Nc2cc(C)nc3ccc(Cl)cc23)cc1,-87.3% (active),-52.6% (active),91%,-59.3% (active),-68.9% (active),104%,-72.8% (active),-81% (active),116%,87.7%
O=C(/C=C/c1ccc[nH]1)c1ccc(-n2ccc(C(F)(F)F)n2)cc1,96.4%,68.1%,86%,22.7%,50%,34.2%,70.2%,14.3%,96.7%,94.5%

# Source: PubChem BioAssay (NCI)
